From ChEMBL document CHEMBL5308504, “Tm Shift (DSF) assay results for EUbOPEN Chemogenomics Library” (2023)

Assays:
Conditions in all cases: Compound concentration 20.0 uM, Protein concentration 2.0 uM, Result type QC Liability
[1] = target: Tyrosine-protein kinase ABL1 (Homo sapiens) (UniProt P00519)
[2] = target: Cyclin-dependent kinase 2 (Homo sapiens) (UniProt P24941)
[3] = target: Casein kinase I isoform delta (Homo sapiens) (UniProt P48730)
[4] = target: Glycogen synthase kinase-3 beta (Homo sapiens) (UniProt P49841)
Chain of Glycogen synthase kinase-3 beta (Homo sapiens) (P49841 whole entry, looked up): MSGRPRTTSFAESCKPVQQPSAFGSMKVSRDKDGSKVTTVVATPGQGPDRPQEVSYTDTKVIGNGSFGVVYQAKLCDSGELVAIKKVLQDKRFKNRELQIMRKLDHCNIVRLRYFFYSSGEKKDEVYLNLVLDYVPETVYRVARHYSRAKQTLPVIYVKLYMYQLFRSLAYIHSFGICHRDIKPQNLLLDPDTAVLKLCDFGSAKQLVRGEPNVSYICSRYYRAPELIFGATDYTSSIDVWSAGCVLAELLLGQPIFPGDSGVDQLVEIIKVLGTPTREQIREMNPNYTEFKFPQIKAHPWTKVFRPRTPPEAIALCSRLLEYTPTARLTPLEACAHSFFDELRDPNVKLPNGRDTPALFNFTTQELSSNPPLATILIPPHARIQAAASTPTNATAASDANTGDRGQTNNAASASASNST

[5] = target: Mitogen-activated protein kinase 1 (Homo sapiens) (UniProt P28482)
Chain of Mitogen-activated protein kinase 1 (Homo sapiens) (P28482 whole entry): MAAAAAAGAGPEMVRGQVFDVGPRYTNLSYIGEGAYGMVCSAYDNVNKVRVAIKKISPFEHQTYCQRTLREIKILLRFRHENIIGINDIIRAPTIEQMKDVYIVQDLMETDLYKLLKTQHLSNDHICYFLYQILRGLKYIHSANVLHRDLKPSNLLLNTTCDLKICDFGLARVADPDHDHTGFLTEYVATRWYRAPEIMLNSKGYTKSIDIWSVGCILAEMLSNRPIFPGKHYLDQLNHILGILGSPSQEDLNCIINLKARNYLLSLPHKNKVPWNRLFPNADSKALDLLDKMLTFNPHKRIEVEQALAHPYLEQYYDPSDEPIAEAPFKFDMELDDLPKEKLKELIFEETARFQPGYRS

[6] = target: T1, Aurora kinase A (Homo sapiens) (UniProt O14965)
T1 sequence (whole entry): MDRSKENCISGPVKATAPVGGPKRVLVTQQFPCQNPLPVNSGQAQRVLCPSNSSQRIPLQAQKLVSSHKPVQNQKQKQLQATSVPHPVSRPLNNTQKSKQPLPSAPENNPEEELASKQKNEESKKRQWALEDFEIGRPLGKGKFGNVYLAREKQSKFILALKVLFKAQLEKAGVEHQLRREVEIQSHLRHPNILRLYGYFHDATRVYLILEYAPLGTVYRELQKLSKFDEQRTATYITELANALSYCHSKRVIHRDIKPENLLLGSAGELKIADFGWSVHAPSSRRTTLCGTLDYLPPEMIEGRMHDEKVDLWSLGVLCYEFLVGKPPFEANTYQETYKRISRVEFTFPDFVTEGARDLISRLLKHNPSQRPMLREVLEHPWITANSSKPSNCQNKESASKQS

Chain of Tyrosine-protein kinase ABL1 (Homo sapiens) (P00519 whole entry): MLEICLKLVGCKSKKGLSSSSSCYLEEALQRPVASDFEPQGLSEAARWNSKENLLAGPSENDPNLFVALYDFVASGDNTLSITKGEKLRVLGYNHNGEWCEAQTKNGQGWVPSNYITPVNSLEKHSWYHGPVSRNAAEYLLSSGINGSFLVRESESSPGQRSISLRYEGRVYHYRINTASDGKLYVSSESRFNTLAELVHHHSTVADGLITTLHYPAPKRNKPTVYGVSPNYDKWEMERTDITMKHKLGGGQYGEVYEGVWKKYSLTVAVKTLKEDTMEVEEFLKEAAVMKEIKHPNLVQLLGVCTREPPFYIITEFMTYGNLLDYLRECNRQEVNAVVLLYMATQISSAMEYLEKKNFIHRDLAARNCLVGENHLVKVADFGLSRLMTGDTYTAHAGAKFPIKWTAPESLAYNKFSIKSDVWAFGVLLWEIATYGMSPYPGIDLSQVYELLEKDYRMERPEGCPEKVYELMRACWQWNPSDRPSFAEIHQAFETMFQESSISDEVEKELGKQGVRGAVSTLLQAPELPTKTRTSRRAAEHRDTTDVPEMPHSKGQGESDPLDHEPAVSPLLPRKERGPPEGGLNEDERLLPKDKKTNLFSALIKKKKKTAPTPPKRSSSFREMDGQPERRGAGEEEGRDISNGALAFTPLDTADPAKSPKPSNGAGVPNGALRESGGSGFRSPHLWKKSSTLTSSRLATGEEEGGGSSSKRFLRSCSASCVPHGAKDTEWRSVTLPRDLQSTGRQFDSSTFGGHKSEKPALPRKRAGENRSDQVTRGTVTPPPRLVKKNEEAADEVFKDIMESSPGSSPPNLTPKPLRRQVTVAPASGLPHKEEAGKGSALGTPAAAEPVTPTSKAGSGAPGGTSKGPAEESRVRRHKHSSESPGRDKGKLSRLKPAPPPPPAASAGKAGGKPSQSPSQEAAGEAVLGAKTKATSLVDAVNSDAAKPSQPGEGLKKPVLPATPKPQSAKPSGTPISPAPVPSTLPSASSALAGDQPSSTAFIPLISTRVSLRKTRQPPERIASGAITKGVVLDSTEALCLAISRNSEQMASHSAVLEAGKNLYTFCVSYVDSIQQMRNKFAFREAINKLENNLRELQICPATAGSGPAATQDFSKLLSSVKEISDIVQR
Chain of Casein kinase I isoform delta (Homo sapiens) (P48730 whole entry, looked up, canonical isoform): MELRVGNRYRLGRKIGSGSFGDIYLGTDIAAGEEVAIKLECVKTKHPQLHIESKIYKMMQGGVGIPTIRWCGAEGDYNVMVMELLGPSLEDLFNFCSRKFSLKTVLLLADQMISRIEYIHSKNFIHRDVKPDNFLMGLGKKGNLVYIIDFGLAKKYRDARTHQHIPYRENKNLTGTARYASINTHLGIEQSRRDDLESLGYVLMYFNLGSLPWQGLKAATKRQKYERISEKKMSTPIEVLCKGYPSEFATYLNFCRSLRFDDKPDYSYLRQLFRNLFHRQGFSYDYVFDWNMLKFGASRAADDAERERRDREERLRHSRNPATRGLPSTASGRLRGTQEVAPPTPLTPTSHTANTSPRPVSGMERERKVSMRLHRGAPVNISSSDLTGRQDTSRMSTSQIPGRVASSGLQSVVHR

SMILES | ΔTm [1] [°C] | ΔTm [2] [°C] | ΔTm [3] [°C] | ΔTm [4] [°C] | ΔTm [5] [°C] | ΔTm [6] [°C]
CCc1c(-c2ccc3[nH]ncc3c2)cnc(N)c1-c1ccc(O)cc1 | 1.38 | 2.8 | 1.28 | 1.03 | 0.44 | 3.28
COc1cc(-c2cn(C)c(=O)c3cnccc23)cc(OC)c1CN(C)C | 0.24 | 0.43 | 0.32 | 0.06 | 0.23 | 0.56
Cc1nc2ccccc2c(-c2ccc3c4c(ccnc24)CCO3)c1[C@H](OC(C)(C)C)C(=O)O | -0.44 | 0.2 | 0.28 | -0.88 | 0.3 | -0.03
Cc1cccc(-c2[nH]c(CNc3ccccc3F)nc2-c2ccc3ncnn3c2)n1 | 3.23 | 0.92 | 1.1 | -0.02 | 0.92 | 0.8
CC[C@@H](CO)Nc1nc(Nc2cccc(NC(=O)C(C)(C)C)c2)ncc1F | 1.74 | 1.9 | 0.38 | 3.34 | 0.54 | 9.07
COc1cc(-c2cn[nH]c2)ccc1C(=O)Nc1ccc2c(c1)CCNCC2 | 0.96 | 0.47 | 0.7 | -0.7 | 0.38 | 0.13
COc1nc2ccc([C@@](O)(c3ccccc3)C3CCN(C(C)=O)CC3)cc2c(Cl)c1Cc1ccc(-n2cccn2)cc1 | -0.06 | -0.4 | -0.56 | -3.26 | 0.14 | -0.6
COc1ccc(C(=O)N[C@H](C)c2cccc(C(=O)Nc3nc4c(s3)CN(C)CC4)c2)cc1C | 0.22 | 0.42 | 0.41 | -0.51 | 0.45 | 0.16
COc1cc(O)c(C(CC(=O)N2C[C@H](C)C[C@H](C)C2)c2ccc3c(c2)OCO3)c(OC)c1 (some centres not stated) | 4.29 | 0.29 | 0.17 | 1 | 0.25 | 0.33
CNC(=O)c1cc(C(=O)N[C@H]2[C@@H]3COC[C@@H]32)cc2c1O[C@@H](CF)[C@@H]2c1ccccc1 | -0.03 | 0.5 | 0.22 | -0.96 | 0.58 | -0.12
CC1(C)Cc2nc(C3CCCC3)c([C@@H](F)c3ccc(C(F)(F)F)cc3)c(C3CCCCC3)c2[C@@H](O)C1 | 0 | 1.04 | 0.11 | 0 | 0.06 | -0.24
Cc1[nH]nc(C(F)(F)F)c1Cc1sc2c(c1C(=O)N1C[C@](C)(O)CO1)c(=O)n(C)c(=O)n2C(C)C | 0.24 | 0.67 | -0.27 | 0.32 | 0.23 | -0.32
Nc1ncnc2c1ccn2[C@@H]1O[C@H]([C@@H](O)c2ccccc2)[C@@H](O)[C@H]1O | 0.21 | 0.7 | 0.65 | -0.88 | 0.25 | -1.22
CC(=O)c1c(C)c2cnc(Nc3ccc(N4CCN(CCOCCOCCOCCNC(=O)COc5cccc6c5C(=O)N(C5CCC(=O)NC5=O)C6=O)CC4)cn3)nc2n(C2CCCC2)c1=O (configuration not stated) | -0.65 | -0.26 | 1.49 | 1.18 | -1.16 | 0.61
O=C(O)c1ccc(CN2C[C@@H]3C[C@H]2CN3Cc2ccc(Oc3ccc(-c4ncco4)cc3)cc2)cc1 | 0.42 | 0.83 | 0.25 | -0.14 | 0.14 | -0.18
CCn1c(-c2nonc2N)nc2cncc(C(=O)N3CC[C@H](N)C3)c21 | -0.16 | 0.25 | 0.4 | 6 | 0.69 | 0.77
Cn1c(C2(NC(=O)c3ccc(NCC4CCCCC4)nc3)CCC2)nc2ccc(/C=C/C(=O)O)cc21 | 0.22 | 0.23 | 0.38 | -1.07 | 0.02 | 0.04
N[C@@H]1CCCC[C@H]1Oc1ccc2ncc(-c3cc4ccccc4o3)n2n1 | 0.63 | 1.2 | 1.01 | 4.43 | 0.17 | 1.07
Cc1cc(-c2cc3ncccc3c(OC[C@H]3CCCNC3)n2)ccc1N(C)C | 5.72 | 0.38 | 2.65 | 1.68 | 0.09 | 7.37
O=C(O)c1ccnc(N2CC(O)(c3ccc(OCc4c(-c5c(Cl)cccc5Cl)noc4C4CC4)cc3Cl)C2)c1 | 0.22 | -0.27 | 0.41 | -0.81 | -0.58 | -1.95
Cc1ccc(NC(=O)c2ccc3c(c2)OCCO3)cc1NC(=O)c1ccc2nc(OCCN3CCCC3)ccc2c1 | 2.56 | 1.06 | 1.91 | 0.36 | 0.33 | -0.43
CCCCC/C=C/C=C1/C(=O)C=C[C@@H]1C/C=C\CCCC(=O)O | -2.05 | -0.61 | -0.75 | -0.25 | -0.53 | -1.52
